HCMV antiviral: blocks human cytomegalovirus replication. activity change, negative = inhibition, % at 57.5 µM. AID 1259415. HFF cells, HCMV-luciferase reporter, 72 h; hits give low values. 4.5% of 410,000 active; in the data active means activity change below about -60%; inconclusive means no clear call, values can overlap the other calls; inactive means above about -39%
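Inhibition of viral replication was scored as loss of reporter luminescence in HFFs infected with HCMV-luciferase (MOI 1 PFU/cell) for 72 h; compounds tested at 2 doses, normalized to buffer and Salinomycin controls.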
HCV inhibitor: HCV inhibition; AID 651820; Potency, µM (top dose mostly 41.8 µM), for inactives: at the highest dose activity change, negative = inhibition, most hits filed as inhibitors; Huh7.5.1 HCVcc-Cre infection, luciferase reporter, 44 h; 3.4% of 340,000 active; further: potency means the concentration at half of the fitted maximal effect
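Compounds are dispensed onto cells plated 4 h earlier at 1,000 per well, with HCVcc-Cre virus (about 0.5 moi) added next. Following 44 h of culture, luminescent signal is measured for 15 sec after 15 min with substrate at room temperature.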
Marburg entry inh: blocks Marburg virus binding to or entry into cells | Marburg virus pseudotyped entry inhibition, cell reporter | 1.8% of 300,000 active | AID 540276 | Potency, µM (doses to about 37.8 µM), without a hit: at the top dose activity change, negative = inhibition, most hits filed as inhibitors; calls by dose curve; tested in HEK293 cells; further: potency means the concentration at half of the fitted maximal effect
FMDV antiviral: foot and mouth disease virus antiviral activity; FMDV antiviral cell-based qHTS; 1.2% of 410,000 active; Potency, µM (series often up to 57.9 µM), inactives show top-dose activity change, negative = inhibition, hits mostly inhibitors; calls by dose curve; tested in HEK293T cells; further: read-out not given here; potency means the concentration at half of the fitted maximal effect; nearly all actives have a fitted effect of over 45% in size
Lassa entry inh: blocks Lassa virus binding to or entry into cells; Potency, µM (top dose mostly 37.9 µM), for the others: top-dose activity change, negative = inhibition, hits mostly inhibitors; Lassa virus pseudotype entry inhibition, cell reporter; 1.2% of 300,000 active; AID 540256; calls by dose curve; tested in HEK293 cells; further: potency means the concentration at half of the fitted maximal effect; nearly all actives have a fitted effect of over 50% in size
Giardia FBPA inh: inhibitors of Giardia lamblia fructose-1,6-bisphosphate aldolase; A8B2U2; purified Giardia FBPA; Potency, µM (titrated, usually from 59.6 µM), for inactives: top-dose activity, negative = inhibition, hits mostly inhibitors; 0.71% of 290,000 active; further: potency means the concentration at half of the fitted maximal effect; nearly all actives have a fitted effect of over 55% in size
Target sequence (A8B2U2 whole entry, looked up): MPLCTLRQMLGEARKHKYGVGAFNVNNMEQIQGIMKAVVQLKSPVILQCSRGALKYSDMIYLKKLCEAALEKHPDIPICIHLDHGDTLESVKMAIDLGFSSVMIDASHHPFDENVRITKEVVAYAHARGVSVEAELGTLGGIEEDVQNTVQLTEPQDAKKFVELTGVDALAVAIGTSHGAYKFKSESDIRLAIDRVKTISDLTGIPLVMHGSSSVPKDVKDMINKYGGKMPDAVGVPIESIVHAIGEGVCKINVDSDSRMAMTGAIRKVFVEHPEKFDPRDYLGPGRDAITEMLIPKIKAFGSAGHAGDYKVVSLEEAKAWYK
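Giardia FBPA (40 nM reagent) was preincubated 10 min at RT with compound (up to 57.5 uM final), then substrate plus GAPDH/TPI/NAD/arsenate coupling system with diaphorase/resazurin was added; resorufin fluorescence (525/598 nm) was read after 20 min.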
Numbers without * were called inactive; u = inconclusive; x = no result shown; ! = not active in a repeat; [ ] = dose if it differs, or a comment. Hits are enriched below; roughly 8.3% of the tested compounds scored in any of these assays. Unless noted, the call rests on the fitted dose curve; in most records, active means well fitted curve in the direction sought with a large enough effect; inconclusive means small, poorly fitted or top-dose-only effect, or another doubt; inactive means no such curve, though single readings can be large; an effect the other way counts as inactive or inconclusive. On the % scale 0 is the no-effect control and ±100 the full control effect.

SMILES	HCMV antiviral	HCV inhibitor	Marburg entry inh	FMDV antiviral	Lassa entry inh	Giardia FBPA inh
ON=C1c2ccccc2-c2ccc(Br)cc21	-63*	u	27%	7%	7%	x
CCOc1ccc(-c2ccc(/C=C3/C(=N)N4C=CSC4=NC3=O)o2)c([N+](=O)[O-])c1	18	11µM*	-18%	u	1%	u
COc1ccc(C(=O)N2CCC3(CCN(C(=O)Nc4ccccc4)CC3)CC2)cc1	x	x	x	-15%	x	0%
O=C(Nc1nonc1-c1ccc(Cl)cc1)c1ccccc1F	-68*	x	u	-25%	10%[46.1 µM]	x
COc1ccc(C2=C(C)C(=O)N(Cc3ccc(C(=O)Nc4ccc(F)cc4C)cc3)S2(=O)=O)cc1	-63*	x	x	-23%	u	x
N#Cc1ccc(-c2csc(NC(=O)/C=C/c3cccs3)n2)cc1	u	6%	u	u	-13%	3%
CCOC(=O)/C(C#N)=C/c1cc(C)n(-c2ccccc2)c1C	u	32µM*	u	0%	u	5%
Cc1cc2ccccc2n1CCNC(=O)Cc1ccccc1	-10	-23%	x	-24%	x	-2%
Cc1c(C(=O)OC(C)C)sc(NC(=O)C2c3ccccc3Oc3ccccc32)c1C(=O)OC(C)C	-3	x	u	5%	-21%[46.1 µM]	x
O=C(c1cnccn1)N1CCC2(CCCN(c3ccc(-c4ccccc4)cc3)C2)CC1	x	x	x	-27%	x	-13%
CCCc1c(-c2ccc(F)cc2F)ncn1Cc1ccccc1OC	-78*	x	x	u	x	x
COc1ccc([C@@H]2[C@@H](C(=O)N3CCOCC3)CC(=O)N2C(=O)CCc2ccccc2)cc1	-7	x	x	x	x	x
Cc1ccc(S(=O)(=O)c2c(N)n(/N=C/c3ccco3)c3nc4ccccc4nc23)cc1	-8	u	u	-5%	u	-3%
O=C(Nc1ccc2c(c1)CCCN2C(=O)c1cccs1)c1c(F)cccc1F	-75*	u	x	u	u	-2%
COC(=O)c1cc2c(ccn2-c2ccc(F)cc2)n1Cc1ccc(OC(C)=O)cc1	-1	8.9µM*	-1%	16%	u	2%
Cc1cc(NC(=O)c2ccc3c(c2)OCO3)ccc1NC(=O)c1ccccc1	20	u	u	7.9e-05µM*	8%[46.1 µM]	0%
CCN(CC)CCN(C(=O)c1ccc(CN2CCCCC2)o1)C(C(=O)NC1CCCCC1)c1ccc(F)cc1 (centres undefined)	-26	u	5µM*	5%	0%[46.1 µM]	-6%
CCOc1ccc(NC(=O)C2CCN(c3nnc(-n4c(C)ccc4C)s3)CC2)cc1	-30	x	-2%[46.1 µM]	u	4%[46.1 µM]	x
COc1ccc(CN2CCCC(CO)(Cc3ccc(F)cc3F)C2)cc1 (centres undefined)	-4	1%	10µM*	-4%	-42%[46.1 µM]	3%
CCCS(=O)(=O)c1nc(S(=O)(=O)c2ccc(C)cc2)c(N2CCN(C)CC2)s1	u	5%	x	0%	x	3%
CCOc1ccc(-c2nc(N)ncc2-c2ccc(OC)cc2)c(O)c1	23	u	u	-13%	-16%	-6%
Clc1ccc(-c2nn3c(-c4ccccc4)nnc3s2)cc1	-27	1%	u	0%	17%	22%
COc1cccc(NC(=O)N2CC(=O)N3[C@@H](CO)[C@@H](c4ccc(Br)cc4)[C@@H]3C2)c1	-10	x	x	x	x	x
C=Cc1c(C)c2cc3[nH]c(cc4nc(cc5nc(cc1[nH]2)C(C)=C5CCC(=O)O)C(CCC(=O)O)=C4C)c(C)c3C=C	-33	-15%	7.9µM*!	u	u	u
CC(C)N1C(=O)CC[C@@H](S(=O)(=O)c2ccccc2)[C@@H]1/C=C/c1ccccc1	23	x	x	x	x	x
COc1ccc(C2c3ccc4ccccc4c3Oc3ncn(CCN4CCOCC4)c(=N)c32)cc1 (centres undefined)	u	u	u	u	10%	3%
CC1(c2ccc3noc(-c4ccccc4)c3c2)OCCO1	-16	u	-15%	16µM*	u	-3%

Assay outcomes (PubChem BioAssay)
